# “And” between values parts separate entries of the source, which are not always exact repeats. Equal entries are not always repeated. In all, about 350,000 compounds went through this assay and about 31,000 (8.9%) were called active. About 15% were inconclusive and are not listed. Calls follow the shape of the dose curve; as a rule, active = well fitted inhibition curve with a large enough effect; inconclusive = small, poorly fitted or top-dose-only effect; inactive = no such curve, though single readings can be large or run the other way. The entries come from a sample that favours actives as a whole. The source holds several records for some structures; these can differ, active in one and inactive in another.
# Molecular target: Histone-lysine N-methyltransferase EHMT2 (Homo sapiens) (UniProt Q96KQ7)
# Experiment: qHTS Assay for Inhibitors of Histone Lysine Methyltransferase G9a; also: nearly all actives have a fitted effect of over 75% in size
# Conditions: G9a H3K9 monomethylation, AlphaScreen, 2 h; series mostly up to 102 µM; activity, negative = inhibition: at the top concentration
# Method in brief: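 G9a (20 nM) was preincubated 15 min with compound, then reacted 2 h at room temperature with 500 nM biotin-H3K9 peptide and 20 µM SAM. Monomethyl-H3K9 detected by AlphaScreen using anti-H3K9me1 antibody.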
# % is scaled to controls: 0 for no effect and ±100 for the full control effect; potency is read from the fitted curve at half-maximal effect.
# Sequence of Histone-lysine N-methyltransferase EHMT2 (Homo sapiens) (Q96KQ7 913-1193 limits assumed): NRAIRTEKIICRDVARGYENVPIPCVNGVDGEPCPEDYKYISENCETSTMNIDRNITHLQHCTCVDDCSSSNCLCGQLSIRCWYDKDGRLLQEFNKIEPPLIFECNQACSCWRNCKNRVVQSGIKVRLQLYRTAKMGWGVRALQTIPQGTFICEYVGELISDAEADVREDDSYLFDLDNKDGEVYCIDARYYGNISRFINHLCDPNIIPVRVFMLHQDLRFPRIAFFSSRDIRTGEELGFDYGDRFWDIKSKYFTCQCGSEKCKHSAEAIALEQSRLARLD
Compound,"activity, negative = inhibition",Potency
COc1ccccc1CN1CCN(C(=O)Cc2ccccc2)CC1,,17.8 µM (active)
CN(C)C(=O)Oc1cc(=O)n2c3c(cccc13)CCC2,-1.41% [at 59 µM] (inactive),
CN1CCC(N(C)Cc2cccnc2)CC1,,3.16 µM (active)
Cc1ccc(Cn2nnnc2CN2CCC(n3nnc4ccccc43)CC2)cc1,,50.1 µM (active)
COc1cccc(N2C(=O)NC(=O)/C(=C\c3ccc([N+](=O)[O-])s3)C2=O)c1,,7.94 µM (active)
CC[N+]1(C)CCCC(OC(=O)C(O)(c2ccccc2)c2ccccc2)C1 (configuration not stated),inactive,
Cc1ncsc1CCCl,,inactive and 23.8 µM (active)
CN(C)C(=O)Oc1ccc(NC(=O)N2CCOCC2)cc1,53.9% (inactive),
CCOC(=O)C(O)(c1ccc(NC(=O)c2ccco2)c(OC)c1)C(F)(F)F (configuration not stated),-45.5% [at 2.33 µM] (inactive),
O=C1NC(=O)N(Cc2ccco2)C(=O)/C1=C\c1ccc(-c2ccc(F)cc2)o1,,12.6 µM (active)
Clc1cccc(Cl)c1Cl,8.54% [at 0.501 µM] (inactive),
CCN1C[C@]2(COC)C(O)C[C@H](OC)[C@@]34C5C[C@]6(O)C(OC)C(O)[C@](OC(C)=O)(C5C6OC(=O)c5ccccc5)C(C(OC)C23)C14 (some centres not stated),-10.7% [at 2.33 µM] (inactive),
COc1ccccc1-c1[se]c2ccccc2c1I,71.9% [at 59 µM] (inactive),
CCOC(=O)C1CN(C)CCC1=O (configuration not stated),26.6% [at 2.33 µM] (inactive),
CCN1CCN(C(=O)Cc2coc3cc(C)cc(C)c23)CC1,-6.19% [at 59 µM] (inactive),
CN(C)S(=O)(=O)c1cc(C(=O)N2CCC(C(=O)O)(c3ccccc3)CC2)ccc1Cl,8.28% (inactive),
CC12CN3CC(C)(CN(C1)C3c1cccs1)C2 (configuration not stated),-3.29% (inactive),
CC(=O)Nc1ccccc1C(=O)OCC(=O)c1cccc2ccccc12,2.62% [at 59 µM] (inactive),
CCOP(=S)(OCC)C(O)CCCCCn1c(=O)c(F)cn(C2CCCO2)c1=O (configuration not stated),6.51% [at 0.501 µM] (inactive),
CC[N+](CC)(CC)CCCCCCCCCC[N+](CC)(CC)CC,2.94% (inactive),
Cc1cccc(-n2c(O)c(/C=N/N3CCOCC3)c(=O)[nH]c2=S)c1,,22.4 µM (active)
CCc1cccc2c(C#N)cn(CC(=O)N3CCOCC3)c12,15.5% [at 12.7 µM] (inactive),
c1ccc2sc(N3CCNCC3)nc2c1,9.8% (inactive),

Compound,"activity, negative = inhibition",Potency
O=C(O)C1CSC(c2cccnc2)N1 (configuration not stated),,3.55 µM (active)
O=C(Nc1cccc(OC(=O)N2CCCCC2)c1)N1CCOCC1,47.6% (inactive),
CNC(=O)Nc1ccc(C(O)(C(=O)OC)C(F)(F)F)cc1 (configuration not stated),inactive,
COc1ccccc1N=Nc1c(O)[nH]c(=S)[nH]c1=O,,39.8 µM (active)
CCOc1ccc(C2SCC(=O)Nc3c2c(C)nn3C2CCOC(C)(C)C2)cc1 (configuration not stated),-15.8% (inactive),
CC(=O)NC(=O)NC(C)Cc1ccccc1 (configuration not stated),4.15% (inactive),
CN1CCc2nc(SC(C(=O)O)c3ccccc3)c(C#N)c(-c3cccs3)c2C1 (configuration not stated),,31.6 µM (active)
O=C(O)c1ccccc1NC(=O)C1C2CCC(O2)C1C(=O)O (configuration not stated),-2.22% [at 0.501 µM] (inactive),
Cc1cccc(NC(=O)OC2CN3CCC2CC3)c1 (configuration not stated),-11.9% (inactive),
COc1ccc(NC(=O)N2CCC3(CC2)OCCO3)c(OC)c1,18.8% (inactive),
O=C(O)COc1ccccc1/C=C1\C(=O)NC(=O)N(CCC2=CCCCC2)C1=O,,50.1 µM (active)
Cc1ccc(N(C)C(=O)Oc2cccc3ccc(C)nc23)cc1,31.5% (inactive),
COC(=O)C1=C(c2ccc(-c3ccccc3)c(F)c2)C[C@@H]2CC[C@H]1N2C(=O)NCc1ccc(F)cc1,12.5% [at 0.501 µM] (inactive),
CCN1C(=O)C(=Cc2c(C)n(CC(=O)NCC3CCCO3)c3ccccc23)C(=O)N(CC)C1=S (configuration not stated),,39.8 µM (active)
O=C(O)C1C2CCC(O2)C1C(=O)O (configuration not stated),48.4% [at 12.7 µM] (inactive),
CC(=O)c1c(O)c(C)c(O)c(Cc2c(O)c3c(c(C(=O)/C=C/c4ccccc4)c2O)OC(C)(C)C=C3)c1O,,14.1 µM (active) and 2.12 µM (active)
CCN1CCN(c2ccc([N+](=O)[O-])cc2C#N)CC1,-50% (inactive),
Cc1cc(-c2n[nH]c(=S)n2-c2ccc(C)c(C)c2)no1,,2.51 µM (active)
c1ccc2c(c1)[I+]c1ccccc1-2,-19.1% [at 12.7 µM] (inactive),
CN(C)C(=O)Oc1cc(OC(=O)N(C)C)cc(C(O)CNC(C)(C)C)c1 (configuration not stated),inactive,
CC[N+](C)(CC)CCC[n+]1c(-c2ccccc2)c2cc(N)ccc2c2ccc(N)cc21,,5.01 µM (active)
CCN(N=Nc1nonc1OC)c1nonc1OC,22.1% [at 59 µM] (inactive),
Cc1ccc(-n2c(/C=C/c3cccc(C(F)(F)F)c3)nc3ccccc3c2=O)cc1,-5.19% [at 59 µM] (inactive),

Compound,"activity, negative = inhibition",Potency
COC(=O)C1=C(c2ccc(Cl)c(C(F)(F)F)c2)C[C@@H]2CC[C@H]1N2C(=O)NC(C)C,11.8% [at 2.33 µM] (inactive),
CC(=O)N1CN2CN(C(C)=O)CC(C(=O)c3ccc(Br)cc3)(C2)C1,9.55% [at 59 µM] (inactive),
COc1ccc(-c2nn(CCC#N)cc2C(=O)O)cc1,-18.2% (inactive),
CCCCCCCCCCCCCC(=O)O[C@@H]1[C@@H](C)[C@@]2(O)[C@@H](C=C(CO)C[C@]3(O)C(=O)C(C)=C[C@@H]23)[C@@H]2C(C)(C)[C@]12OC(C)=O,8.77% [at 59 µM] (inactive),
COc1ccc(-c2nn(CCC#N)cc2C(=O)Nc2ccc(C(C)=O)cc2)cc1,38.3% (inactive),
Fc1ccc(C2N3CCCN23)cc1 (configuration not stated),-3.98% (inactive),
CCN1CCN(c2nc3c(c(=O)[nH]2)CCC3)CC1,-48.7% (inactive),
O=C1NC(=O)N(c2ccc(F)cc2)C(=O)/C1=C/c1ccc2c(c1)CCCN2Cc1ccccc1,,12.6 µM (active)
O=C1NC(=O)C(C/C=C/c2ccccc2)C(=O)N1,,25.1 µM (active)
O=c1c2ccccc2nc(/C=C/c2ccc(F)cc2)n1-c1ccccc1O,7.81% (inactive),
CCCCCCCCc1[se]c2ccccc2c1Br,23.6% (inactive),
Nc1ccc([N+](=O)[O-])cc1,6.3% [at 0.501 µM] (inactive),
COc1ccc(C2N3CC(C)(C)CN23)cc1 (configuration not stated),12% [at 59 µM] (inactive),
CCC(=NCCc1ccccc1)c1c(O)n(C2CCCCC2)c(=O)[nH]c1=O,-19.9% [at 59 µM] (inactive),
Cc1ccc(C(C)C)c(OCC(=O)N2CCN(CC(=O)N3CCOCC3)CC2)c1,28.3% [at 12.7 µM] (inactive),
O=C1NC(=O)N(c2ccccc2)C(=O)/C1=C/c1ccc([N+](=O)[O-])s1,,8.91 µM (active)
O=C(Cc1ccccc1)N1CCN(C2CCCCCC2)CC1,,31.6 µM (active)
COC(=O)N1C(c2ccccc2)C1c1ccccc1 (configuration not stated),35.5% (inactive),
COC(=O)C1=C(c2ccc(Cl)c(C(F)(F)F)c2)C[C@@H]2CC[C@H]1N2C(=O)NC1CC1,7.94% [at 0.501 µM] (inactive),
CNC(=O)N(C)c1nnc(C(C)(C)C)s1,-1.28% [at 12.7 µM] (inactive),
CCCCCn1c(=O)c(C(=O)NCc2ccccn2)c(O)c2ccccc21,106% [at 59 µM] (inactive),
CC[N+]1(CCOC(=O)C(O)(c2ccccc2)c2ccccc2)CCCCC1,-33.9% [at 12.7 µM] (inactive),
COC(=O)C1=C(c2ccc(F)cc2F)C[C@@H]2CC[C@H]1N2C(=O)NC1CC1,2.71% [at 0.501 µM] (inactive),

Compound,"activity, negative = inhibition",Potency
O=c1[nH]c(=O)n(CCc2ccc(F)cc2)c(O)c1/C=N/N1CCCCC1,-26.9% (inactive),
CN1CCCC(=C(c2cccs2)c2cccs2)C1,-17.6% [at 12.7 µM] (inactive),
N#CC1=C(N)Oc2c(c(=O)oc3ccccc23)C1c1ccccc1OC(=O)c1cccs1 (configuration not stated),-9.96% (inactive),
COc1ccc(CCn2c(O)c(C=NC3CC3)c(=O)[nH]c2=O)cc1OC,2.41% [at 59 µM] (inactive),
O=C1c2ccccc2NC(c2ccccc2O)N1NS(=O)(=O)c1ccccc1 (configuration not stated),-19.9% (inactive),
ClC(Cl)(Cl)c1ccccc1,-20.6% [at 0.501 µM] (inactive),
CCc1ccc(OCC(=O)N2CCN(CC(=O)Nc3ccccc3Cl)CC2)cc1,-1.72% [at 2.33 µM] (inactive),
O=C(Cn1c(=O)n(CC2CS2)c2ccccc21)N1CCCCC1 (configuration not stated),-40.4% (inactive),
CN1CCC(OC(=O)c2cccc(F)c2)CC1,-16% (inactive),
CCCCC/C=C\C/C=C\C/C=C\CCCCCCC(=O)NCCO,28.1% [at 59 µM] (inactive),
c1cncc(CNCCc2c[nH]c3ccccc23)c1,13.1% (inactive),
COC(=O)c1ccc2[se]c(CC3CCCCC3)c(I)c2c1,-2.16% [at 59 µM] (inactive),
CCN(CC)C(=O)c1ccc(NC(=O)c2sccc2-c2ccccc2)cc1,-8.18% (inactive),
COC(=O)COc1cc(C)cc2oc(=O)c3c(c12)CCCC3,27.9% [at 59 µM] (inactive),
CCOc1cccc(=NC2CCCCC2)c2c(C)[nH]c(C)c12,40.3% [at 12.7 µM] (inactive),
CN(C)c1nc(N(C)C)nc(N(C#N)CCCl)n1,,39.8 µM (active)
CC(=O)N(C1=NCCCS1)c1ccccc1F,1.9% (inactive),
CCN1C[C@]2(C)CC[C@H](O)[C@@]34[C@@H]5CC6[C@@H](OC)C[C@@](O)([C@@H]5[C@@H]6O)[C@H](C[C@@H]23)[C@H]14,28.6% [at 21.5 µM] (inactive),
Cc1ccc(-c2nc3ccccc3c(=O)n2-c2ccc(Br)cn2)cc1,8.78% (inactive),
CCOC(=O)C1SC2(C(F)(F)C(F)F)CC1(O)c1c(c(OC)c3occc3c1OC)O2 (configuration not stated),-5.46% [at 59 µM] (inactive),
COC1=C[C@@H]2[C@@H]3Cc4ccc(OC)c(O)c4[C@]2(CCN3C)CC1=O,23.7% [at 59 µM] (inactive),
NC[C@H](O)c1ccc(O)cc1,24.2% [at 21.5 µM] (inactive),
Cc1ccsc1C(=O)C1CCCN(Cc2ccc(O)cc2)C1 (configuration not stated),-12% (inactive),

# Reference: PubChem BioAssay AID504332 (National Center for Advancing Translational Sciences (NCATS), 2011)
